Data as given in PubChem BioAssay (EPA / NIEHS).
Records with an inconclusive call do not appear. A structure can be active in one record and inactive in another. Calls of active or inactive are those of the source. The calls were made as follows: active = hit-call score of the fitted dose curve at least 0.9, where 1 is the maximum; inconclusive = response in the unintended direction; inactive = score below 0.9.

tested on: not listed separately; test: TOX21_p53_BLA_p5_viability: Viability Assessment in the Tox21 HCT-116 p53 Agonism Beta-lactamase Assay, Phase 5 (AID 2283600)
Procedure, shortened: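 Counter-readout for cytotoxicity: ATP-dependent luminescence from CellTiter-Glo, read in the beta-lactamase wells after 30 min at RT, following a 16 h compound exposure at 37C.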

SMILES	outcome	AC50
CC1(C)S[C@@H]2[C@H](NC(=O)[C@H](N)c3ccccc3)C(=O)N2[C@H]1C(=O)O	inactive	
Cc1cc(C)c(S(=O)(=O)O)cc1N=Nc1cc(S(=O)(=O)O)c2ccccc2c1O	inactive	
CCCc1c(OCCCCc2nn[nH]n2)ccc(C(C)=O)c1O	inactive	
Clc1ccccn1	inactive	
c1cc(N(CC2CO2)CC2CO2)ccc1Cc1ccc(N(CC2CO2)CC2CO2)cc1 (centres undefined)	inactive	
CC1=NN(c2cc(Cl)c(S(=O)(=O)O)cc2Cl)C(=O)C1N=Nc1ccc(S(=O)(=O)O)cc1 (centres undefined)	inactive	
O=C(O)Cc1c[nH]c2ccccc12	inactive	
C[Si](C)(C)O[Si](C)(C)O[Si](C)(C)C	inactive	
CC(C)n1c(/C=C/[C@@H](O)C[C@@H](O)CC(=O)O)c(-c2ccc(F)cc2)c2ccccc21	inactive	
CC1=C(CC=O)C(C)(C)CCC1	inactive	
Cc1ccccc1S(N)(=O)=O	inactive	
C=C(C)C(=O)OCC1CCCO1 (centres undefined)	inactive	
OCCOCCOCCOCCOCCO	inactive	
CC(C)CC(=O)CC(C)CC(C)C (centres undefined)	inactive	
CN(C)CCC(c1ccc(Cl)cc1)c1ccccn1 (centres undefined)	inactive	
CN(C)CCCN1c2ccccc2CCc2ccc(Cl)cc21	inactive	77.1 µM (active)
CC/C=C\CC1=C(C)CCC1=O	inactive	
C[C@H]1C[C@H]2[C@@H]3CCC4=CC(=O)C=C[C@]4(C)[C@@]3(F)[C@@H](O)C[C@]2(C)[C@@]1(O)C(=O)CO	inactive	
COC(OC)C(C)c1ccccc1 (centres undefined)	inactive	
COCCCN	inactive	
CC1=CCCC(C)(C)C12CCC(C)O2 (centres undefined)	inactive	
COc1ccccc1OCC(O)CO (centres undefined)	inactive	

target: Cellular tumor antigen p53 (Homo sapiens) (UniProt P04637); test: TOX21_p53_BLA_p4_ratio: Tox21 HCT-116 p53 Agonism Beta-lactamase Assay, Ratio, Phase 4 (AID 2283601)
Procedure, shortened: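 HCT116 cells carrying an inducible beta-lactamase reporter were plated at 4000 cells/well, rested 5 h, then exposed to compounds in DMSO (217-fold dilution) for 16 h at 37C. CCF4-AM substrate was loaded 2 h at room temperature; 460/530 nm emission ratio scored gain-of-signal versus DMSO.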

Sequence of Cellular tumor antigen p53 (Homo sapiens) (P04637 whole entry, looked up): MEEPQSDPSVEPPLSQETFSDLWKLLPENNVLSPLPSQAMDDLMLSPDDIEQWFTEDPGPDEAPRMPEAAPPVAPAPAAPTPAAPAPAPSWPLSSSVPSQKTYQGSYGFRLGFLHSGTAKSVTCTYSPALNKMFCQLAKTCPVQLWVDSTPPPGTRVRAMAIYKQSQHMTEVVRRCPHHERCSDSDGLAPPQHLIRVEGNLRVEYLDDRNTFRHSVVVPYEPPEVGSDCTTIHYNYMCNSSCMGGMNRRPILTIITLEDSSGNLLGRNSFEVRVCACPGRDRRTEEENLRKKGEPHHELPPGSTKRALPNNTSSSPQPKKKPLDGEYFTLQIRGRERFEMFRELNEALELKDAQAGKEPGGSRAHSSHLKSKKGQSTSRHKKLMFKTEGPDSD

SMILES	outcome	AC50
CC1(C)S[C@@H]2[C@H](NC(=O)[C@H](N)c3ccccc3)C(=O)N2[C@H]1C(=O)O	inactive	
Cc1cc(C)c(S(=O)(=O)O)cc1N=Nc1cc(S(=O)(=O)O)c2ccccc2c1O	inactive	
CCCc1c(OCCCCc2nn[nH]n2)ccc(C(C)=O)c1O	inactive	25.2 µM (active)
c1cc(N(CC2CO2)CC2CO2)ccc1Cc1ccc(N(CC2CO2)CC2CO2)cc1 (centres undefined)		33.1 µM (active)
CC1=NN(c2cc(Cl)c(S(=O)(=O)O)cc2Cl)C(=O)C1N=Nc1ccc(S(=O)(=O)O)cc1 (centres undefined)	inactive	
O=C(O)Cc1c[nH]c2ccccc12	inactive	
CCCCCCCCCCC1CO1 (centres undefined)	inactive	
NCc1ccccc1	inactive	
CC(C)CC(=O)O	inactive	
C[Si](C)(C)O[Si](C)(C)O[Si](C)(C)C	inactive	
CC(C)n1c(/C=C/[C@@H](O)C[C@@H](O)CC(=O)O)c(-c2ccc(F)cc2)c2ccccc21	inactive	
CC1=C(CC=O)C(C)(C)CCC1	inactive	
C=C(C)C(=O)OCC1CCCO1 (centres undefined)	inactive	
OCCOCCOCCOCCOCCO	inactive	
CC(C)CC(=O)CC(C)CC(C)C (centres undefined)	inactive	
CCCOCCC	inactive	
CN(C)CCCN1c2ccccc2CCc2ccc(Cl)cc21	inactive	
CC/C=C\CC1=C(C)CCC1=O	inactive	
C[C@H]1C[C@H]2[C@@H]3CCC4=CC(=O)C=C[C@]4(C)[C@@]3(F)[C@@H](O)C[C@]2(C)[C@@]1(O)C(=O)CO	inactive	
COC(OC)C(C)c1ccccc1 (centres undefined)	inactive	
COCCCN	inactive	
CC1=CCCC(C)(C)C12CCC(C)O2 (centres undefined)	inactive	
CC(=O)c1nccs1	inactive	
COc1ccccc1OCC(O)CO (centres undefined)	inactive	
OCCN(CCO)c1cccc(Cl)c1	inactive	
